Source: PubChem BioAssay
An excerpt weighted towards active compounds, which were near 3.8% of everything screened.
Cardio protect = cardioprotection against H2O2-induced cell death, primary screen, uHTS, H9c2 cells, ATPLite luminescence | AID 588492, 2011 | 360,000 tested, 0.63% active | H9c2 cardiomyocytes, H2O2 injury protection, 2 h | protection from H2O2 cell death, % at 20 µM;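 active = compounds giving at least 50% protection of heart cells from peroxide-induced death in the single-dose screen, raw or plate-pattern-corrected value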
aDG glyco act = activators of alpha-DG glycosylation, primary screen, uHTS, Pro5-aDG cells, AlphaScreen; alpha-DG glycosylation AlphaScreen (IIH6); 0% Pro5, 100% B10-LARGE cell signal; activation, % at 10 µM; 360,000 tested, 0.22% active;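 active = activation of at least 8% versus controls, or a plate z-score of at least 8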;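 note: Pro5 are CHO cells carrying HIG-tagged alpha-DG that lacks glycosylation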
SUMO Mot1 rescue = yeast Mot1-301 growth rescue at high temperature, primary screen, SUMOylation pathway inhibitor project, S. cerevisiae, ATP luminescence, 38.5C. S. cerevisiae Mot1-301 growth rescue; percent above DMSO median, 100 means doubled. growth rescue, % at 18.8 µM. 320,000 tested, 1% active. AID 2716, 2010;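 active = every valid replicate shows activation above 250% relative to neutral control wells; inactive = the rest, any valid replicate at or below 250%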
MPTP block = mitochondrial permeability transition pore inhibitors, primary screen, biochemical, isolated mouse mitochondria, absorbance. inhibition, % at 10 µM. 360,000 tested, 1.4% active. Ca2+ swelling absorbance, 30 min;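 active = inhibition of 50% or more, scaled per plate between neutral and stimulator controls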
CR mimetic SO = reduction of superoxide in aged yeast, primary screen, HTS; S. cerevisiae aged cells, superoxide DHE fluorescence; active compounds read low; superoxide response (% of plate mean), % at 10 µM; 330,000 tested, 0.18% active;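 active = superoxide response under a set limit, about three screen SD below normal, cut at about 65% in these data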;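 note: yeast aged for seven days with compound at 30 °C before DHE staining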
FAS-TE inh = FAS thioesterase domain inhibitors, primary screen, biochemical, fluorescence intensity, uHTS | Fatty acid synthase (Homo sapiens), P49327 | recombinant FAS-TE, OMFH fluorogenic substrate, fluorescence endpoint | inhibition, % at 15 µM | 360,000 tested, 0.67% active | AID 602261, 2012;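 active = compounds whose normalised, plate-corrected inhibition of enzyme fluorescence in the single-dose primary screen is 50% or more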
Target sequence (P49327 whole entry, looked up, the tested form may be a part): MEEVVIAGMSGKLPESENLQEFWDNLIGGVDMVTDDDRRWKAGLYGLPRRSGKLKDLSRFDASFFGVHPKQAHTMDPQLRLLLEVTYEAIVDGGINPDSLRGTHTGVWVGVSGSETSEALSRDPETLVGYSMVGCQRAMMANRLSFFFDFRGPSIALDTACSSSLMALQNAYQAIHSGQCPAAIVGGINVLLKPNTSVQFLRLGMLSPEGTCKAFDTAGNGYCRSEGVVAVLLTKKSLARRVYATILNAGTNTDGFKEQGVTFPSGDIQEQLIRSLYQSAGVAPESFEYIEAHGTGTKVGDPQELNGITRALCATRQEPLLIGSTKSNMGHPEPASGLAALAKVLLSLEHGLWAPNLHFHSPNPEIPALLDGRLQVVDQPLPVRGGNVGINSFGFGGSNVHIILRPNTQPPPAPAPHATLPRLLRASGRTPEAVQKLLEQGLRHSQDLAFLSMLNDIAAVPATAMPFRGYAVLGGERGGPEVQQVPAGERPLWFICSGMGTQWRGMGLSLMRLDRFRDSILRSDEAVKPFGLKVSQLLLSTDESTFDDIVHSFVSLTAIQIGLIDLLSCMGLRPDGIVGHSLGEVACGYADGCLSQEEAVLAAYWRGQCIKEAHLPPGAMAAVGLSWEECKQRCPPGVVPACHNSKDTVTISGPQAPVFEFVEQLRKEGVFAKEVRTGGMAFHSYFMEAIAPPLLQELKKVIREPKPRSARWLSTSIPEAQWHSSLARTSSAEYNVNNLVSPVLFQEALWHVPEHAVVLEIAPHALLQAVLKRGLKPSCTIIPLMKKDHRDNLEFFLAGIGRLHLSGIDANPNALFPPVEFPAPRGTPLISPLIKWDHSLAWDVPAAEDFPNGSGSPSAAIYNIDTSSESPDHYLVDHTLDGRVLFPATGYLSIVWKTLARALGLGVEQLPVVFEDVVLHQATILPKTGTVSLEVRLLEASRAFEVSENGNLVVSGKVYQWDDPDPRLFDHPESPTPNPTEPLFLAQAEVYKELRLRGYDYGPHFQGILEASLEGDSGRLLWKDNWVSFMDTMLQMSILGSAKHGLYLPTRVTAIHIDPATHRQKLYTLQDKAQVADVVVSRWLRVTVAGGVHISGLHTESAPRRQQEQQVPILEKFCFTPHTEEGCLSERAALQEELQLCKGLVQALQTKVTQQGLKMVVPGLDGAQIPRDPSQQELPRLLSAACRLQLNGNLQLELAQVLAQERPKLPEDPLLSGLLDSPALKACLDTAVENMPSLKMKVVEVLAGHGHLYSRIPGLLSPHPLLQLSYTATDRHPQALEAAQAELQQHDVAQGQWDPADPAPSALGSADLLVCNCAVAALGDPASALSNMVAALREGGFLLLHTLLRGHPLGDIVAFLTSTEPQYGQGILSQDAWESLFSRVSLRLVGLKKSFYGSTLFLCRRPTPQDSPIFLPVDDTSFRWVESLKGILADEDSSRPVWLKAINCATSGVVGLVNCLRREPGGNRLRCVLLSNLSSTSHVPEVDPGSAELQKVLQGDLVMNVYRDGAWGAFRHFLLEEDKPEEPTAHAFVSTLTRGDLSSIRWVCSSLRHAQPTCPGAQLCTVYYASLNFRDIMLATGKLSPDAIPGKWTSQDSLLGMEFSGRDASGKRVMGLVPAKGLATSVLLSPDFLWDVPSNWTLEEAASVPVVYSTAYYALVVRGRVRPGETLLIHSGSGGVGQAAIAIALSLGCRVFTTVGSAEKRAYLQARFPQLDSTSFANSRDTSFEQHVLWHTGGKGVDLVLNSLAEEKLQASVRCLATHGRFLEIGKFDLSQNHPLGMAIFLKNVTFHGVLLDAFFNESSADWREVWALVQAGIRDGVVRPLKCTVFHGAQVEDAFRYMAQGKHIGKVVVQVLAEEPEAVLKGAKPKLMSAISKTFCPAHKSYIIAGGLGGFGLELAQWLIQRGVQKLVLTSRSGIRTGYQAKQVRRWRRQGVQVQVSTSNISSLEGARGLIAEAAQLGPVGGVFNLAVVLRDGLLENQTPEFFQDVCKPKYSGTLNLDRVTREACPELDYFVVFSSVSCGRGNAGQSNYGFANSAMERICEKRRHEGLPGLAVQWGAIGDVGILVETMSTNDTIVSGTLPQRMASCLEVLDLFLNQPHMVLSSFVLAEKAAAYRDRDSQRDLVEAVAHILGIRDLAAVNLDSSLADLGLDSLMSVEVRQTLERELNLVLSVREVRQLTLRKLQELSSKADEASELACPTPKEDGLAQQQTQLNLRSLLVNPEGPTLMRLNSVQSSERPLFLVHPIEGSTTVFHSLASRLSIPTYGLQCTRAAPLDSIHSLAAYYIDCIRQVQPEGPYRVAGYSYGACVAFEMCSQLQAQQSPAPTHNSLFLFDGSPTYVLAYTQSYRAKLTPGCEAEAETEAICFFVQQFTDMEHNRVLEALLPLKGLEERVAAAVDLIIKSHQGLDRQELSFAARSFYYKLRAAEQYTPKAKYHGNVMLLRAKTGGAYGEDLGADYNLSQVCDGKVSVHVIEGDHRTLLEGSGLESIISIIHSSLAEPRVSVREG
FAS-TE inh conf = FAS thioesterase domain inhibitors, confirmation, biochemical, fluorescence intensity, single concentration; 2,300 tested, 45% active; inhibition, % at 15 µM; shares compounds with FAS-TE inh; recombinant FAS-TE, OMFH fluorogenic substrate; AID 624325, 2012;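 active = compounds inhibiting the enzyme by at least 50% at 15 µM in any one of the replicates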
Numbers stand for hits; . = inactive; / = no result shown.

SMILES | Cardio protect | aDG glyco act | SUMO Mot1 rescue | MPTP block | CR mimetic SO | FAS-TE inh | FAS-TE inh conf
Cc1c(Br)c([N+](=O)[O-])nn1CC(=O)N1CCc2ccccc2C1 | . | . | . | . | . | 64.2 | 59.5
N#Cc1c(NC(=O)CSc2ncccn2)oc(-c2ccccc2)c1-c1ccccc1 | . | . | . | . | . | . | /
CC(=O)Nc1ccc(S(=O)(=O)Nc2ccc(S(=O)(=O)Nc3nc(C)cc(C)n3)cc2)cc1 | . | . | . | . | . | . | /
O=[N+]([O-])c1ccc(S(=O)(=O)Nc2ccc(-c3ccccc3)cc2)cc1 | . | . | / | . | / | 70.2 | 70.2
CCN(c1ccccc1)S(=O)(=O)c1ccc(NC(=O)c2nc(S(C)(=O)=O)ncc2Cl)cc1 | . | . | . | . | . | 58 | 61
O=C(CC1SCCNC1=O)Nc1cccc([N+](=O)[O-])c1 (stereo not given) | . | . | . | . | . | . | /
COc1ccc(NC(=O)/C(C#N)=C\c2cc(C)n(-c3ccc4c(c3)OCO4)c2C)cc1 | . | . | . | . | . | 54.2 | .
Cc1cccc(N2C(=O)CC(Sc3nc(-c4ccccc4)c4cc(Cl)ccc4n3)C2=O)c1 (stereo not given) | . | . | . | . | . | 65.9 | .
O=C(NC(=S)Nc1ccc2c(c1)OCCO2)c1cccc2ccccc12 | . | . | . | . | . | 56.3 | .
CN(C(=O)c1cccc(NC(=O)Cc2ccc(NC(=O)C3CCCN(S(=O)(=O)c4cccc([N+](=O)[O-])c4)C3)cc2)c1)C1CCCCC1 (stereo not given) | . | . | / | . | / | 73.1 | .
Cn1c(SCC(=O)Nc2ncc(C(F)(F)F)cc2Cl)nnc1-c1ccc(Cl)cc1 | . | . | . | . | . | 80.8 | 90.2
CCn1cc(C(=O)NCc2ccc3c(c2)OCO3)c(=O)c2cc(S(=O)(=O)N(C)C)ccc21 | . | . | . | . | . | 57.4 | 42.1
CC(C)CCN1C(=O)c2ccc(C(=O)OCn3nnc4ccccc4c3=O)cc2C1=O | . | . | . | . | . | 55.0 | .
CCN(c1ccccc1)S(=O)(=O)c1ccc(Cl)c(C(=O)NCc2ccco2)c1 | . | . | . | . | . | . | /
CCc1nc(N2CCN(C(=O)CCCl)CC2)c2c3c(sc2n1)CCCC3 | . | . | / | . | / | . | /
Cc1ccc(-c2cc(C(=O)N/N=C/c3c(C)nn(-c4ccccc4)c3C)[nH]n2)cc1 | . | . | / | . | / | . | /
CCCCCCCCCCCCCCCCCCNc1ccn(C2OC(COP(=O)(O)OCC3OC(n4cc(F)c(=O)[nH]c4=O)CC3O)C(O)C2O)c(=O)n1 (stereo not given) | . | . | / | . | / | 55 | .
C/C(=N\Nc1ccc([N+](=O)[O-])cc1)c1ccc(N)cc1 | . | . | . | . | . | . | /
COc1ccc([C@@H]2[C@@H]3C(=O)N(C(C)(C)C)C(=O)[C@@H]3[C@]3(Cc4ccc(Cl)cc4)C(=O)N(c4cccc(F)c4)C(=O)N23)cc1 | . | . | . | . | . | 72.1 | .
Cc1cc(=O)[nH]c(SCC(=O)O)c1C#N | . | . | . | . | . | . | /
C/C(=N\NC(=O)C1CC1)c1ccccc1Br | . | . | . | . | . | . | /
Cc1ccc2c(c1)c1ccc3c(c1n2C)C(=O)C=CC3=O | . | . | / | . | / | 54 | .
O=C1OCCN1C(=O)[C@H]1[C@H](c2ccccc2)C(c2ccccc2)=NN1c1ccc(Br)cc1 | . | . | / | . | . | 90.3 | .
COc1ccc(C(CC(=O)Nc2cc([N+](=O)[O-])ccc2OC)c2ccccc2)cc1 (stereo not given) | . | . | . | . | . | 61 | 50
COc1ccc(CN2C(=O)c3cccnc3C2=O)cc1S(=O)(=O)N1CCOc2ccc(C)cc21 | . | . | . | . | . | . | /
SMILES | Cardio protect | aDG glyco act | SUMO Mot1 rescue | MPTP block | CR mimetic SO | FAS-TE inh | FAS-TE inh conf
CCOC(=O)[C@]12CCCC=C1N(Cc1ccco1)C(=O)[C@H](CC(=O)NCc1cccc3ccccc13)C2 | / | . | / | . | / | . | /
O=C(Nc1nc2cc(Cl)ccc2s1)C1CCCN(S(=O)(=O)c2cccc3cccnc23)C1 (stereo not given) | . | . | . | . | . | 69.1 | .
Cc1cc(C)nc(SCC(=O)N/N=C/c2cc(C)n(-c3ccccc3C)c2C)n1 | . | . | . | . | . | . | /
CN(Cc1cccc2cnccc12)C(=O)c1cc(COc2ccc(F)cc2F)on1 | . | . | / | . | / | . | /
COc1ccc(-c2csc3nc(-c4ccccc4F)oc(=O)c23)cc1 | . | . | . | . | . | 62.2 | 51.2
COc1ccc(NC(=O)C2(C)CCN2Cc2cccc(OC)c2F)cc1OC (stereo not given) | . | . | / | . | / | . | /
CCC(C)(C)C1CCc2[nH]nc(C(=O)NCCCNC(=O)OC(C)(C)C)c2C1 (stereo not given) | . | . | . | . | . | 69 | 50
O=C(NCCc1ccc([N+](=O)[O-])cc1)c1ccccc1 | . | . | . | . | . | . | /
NC(=O)[C@H]1CC2(CC(c3cccc(NC(=O)CC(c4ccccc4)c4ccccc4)c3)=NO2)CN1C(=O)C(c1ccccc1)c1ccccc1 (stereo not given in full) | . | . | . | . | . | 67 | .
Cc1c(Br)c([N+](=O)[O-])nn1CCCC(=O)N1CCN(c2ccccc2)CC1 | . | . | . | . | . | 54.2 | 42.7
Cc1cc(C)cc(N2CC(C(=O)OCC(=O)Nc3cc(C)on3)CC2=O)c1 (stereo not given) | . | . | . | . | . | . | /
CCC(=O)c1ccc(OCC(=O)NCc2ccccc2CN2CCCC2)cc1 | . | . | . | . | . | . | /
Cc1cc(=O)[nH]c2c(C)cc(S(=O)(=O)N3CCCCC3)cc12 | . | . | . | . | . | . | /
O=c1cc(CSc2nnc(Nc3ccccc3)s2)nc2sccn12 | . | . | . | . | . | . | /
C=CCN1C(=O)S/C(=C/c2ccsc2)C1=O | . | . | . | . | . | . | /
COc1cc(/C=N/NC(=O)Cc2ccccc2)ccc1Oc1ccc([N+](=O)[O-])cc1[N+](=O)[O-] | . | . | . | . | . | 59 | .
O=C1CN(C(=O)c2cc([N+](=O)[O-])ccc2Cl)C(c2ccc(F)cc2)c2cc(F)ccc2N1 (stereo not given) | . | . | . | . | . | 75.4 | .
Cc1cccc(NC(=O)CSc2nc3ccccc3c3nc(CCc4c(C)n[nH]c4C)nn23)c1 | . | . | . | . | . | . | /
COc1ccc(C(=O)N/C(=C\c2cn(S(=O)(=O)N(C)C)c3ccccc23)C(=O)N2CCCC2)cc1 | . | . | / | . | / | 79.5 | 89.9
COc1ccc(N(CC(=O)Nc2ccc(OC)c(Cl)c2)S(=O)(=O)c2c(C)noc2C)cc1 | . | . | . | . | . | . | /
CN(c1ccccc1)S(=O)(=O)c1cccc(NC(=O)CCNC(=O)c2ccc([N+](=O)[O-])cc2)c1 | . | . | . | . | . | 54.4 | 61.5
